Assay results as given in PubChem BioAssay AID1159580 (chemical genetic matrix, 2015).
Out of some 5,500 compounds screened, about 2,000 (36%) were called active. Roughly 18% stayed inconclusive and do not appear here. Cut-off read from the data, not from the text of the source: active = normalized growth mostly below about 0.91 (no sharp cut-off); inconclusive = no clear call, values can overlap the other calls; inactive = mostly above about 0.92. The list shows a part of the results.

Assay: chemical genetic growth profiling, strain panel (AID 1159580);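 note: tested at 20 µM; growth read once vehicle control cultures reached saturation at 30 °C; 1 = growth at the plate median or of vehicle wells; lower values mean less growth of the strain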
Details: S. cerevisiae deletion strains, growth OD

Measured: normalized growth

CC(C)(O)[C@@H]1CC[C@](C)([C@H]2[C@@H](O)C[C@@]3(C)C4C[C@H](O[C@@H]5O[C@H](CO)[C@@H](O)[C@H](O)[C@H]5O)C5C(C)(C)[C@@H](O[C@@H]6OC[C@@H](O)[C@H](O)[C@H]6O)CC[C@@]56C[C@@]46CC[C@]23C)O1 (stereo not given in full)
inactive: locus YAL021C, strain ccr4, stronger effect = lower value 0.988 | locus YAL026C, strain drs2, stronger effect = lower value 0.986 | locus YAL030W, strain snc1, stronger effect = lower value 0.99 | locus YBL061C, strain skt5, stronger effect = lower value 0.999 | locus YBR009C, strain hhf1, stronger effect = lower value 1.01 | locus YBR023C, strain chs3, stronger effect = lower value 0.998 | locus YBR171W, strain sec66, stronger effect = lower value 0.989 | locus YBR231C, strain swc5, stronger effect = lower value 1 | locus YBR279W, strain paf1, stronger effect = lower value 0.991 | locus YCL011C, strain gbp2, stronger effect = lower value 0.995 | locus YCL016C, strain dcc1, stronger effect = lower value 1 | locus YCL061C, strain MRC1, stronger effect = lower value 1 | locus YCL069W, strain vba3, stronger effect = lower value 0.981 | locus YCR088W, strain abp1, stronger effect = lower value 0.986 | locus YDL005C, strain med2, stronger effect = lower value 0.977 | locus YDL040C, strain nat1, stronger effect = lower value 0.985 | locus YDR001C, strain nth1, stronger effect = lower value 0.991 | locus YDR069C, strain doa4, stronger effect = lower value 0.975 | locus YDR137W, strain rgp1, stronger effect = lower value 1.04 | locus YDR159W, strain sac3, stronger effect = lower value 0.966 | locus YDR195W, strain ref2 0.931 | locus YDR297W, strain sur2, stronger effect = lower value 1 | locus YDR334W, strain swr1, stronger effect = lower value 0.959 | locus YDR335W, strain msn5, stronger effect = lower value 0.986 | locus YDR392W, strain spt3, stronger effect = lower value 0.997 | locus YEL003W, strain gim4, stronger effect = lower value 0.991 | locus YEL037C, strain rad23, stronger effect = lower value 0.974 | locus YEL061C, strain CIN8 (second series), stronger effect = lower value 0.985 | locus YER015W, strain faa2, stronger effect = lower value 0.998 | locus YER016W, strain bim1, stronger effect = lower value 1 | locus YER111C, strain swi4, stronger effect = lower value 0.979 | locus YER155C, strain BEM2 (second series), stronger effect = lower value 1 | locus YFR010W, strain ubp6, stronger effect = lower value 0.989 | locus YGL167C, strain pmr1, stronger effect = lower value 0.979 | locus YGL173C, strain kem1, stronger effect = lower value 0.99 | locus YGL227W, strain vid30, stronger effect = lower value 0.999 | locus YGL240W, strain doc1, stronger effect = lower value 1 | locus YGL253W, strain hxk2, stronger effect = lower value 0.988 | locus YHR013C, strain ard1, stronger effect = lower value 0.976 | locus YHR027C, strain rpn1, stronger effect = lower value 0.998 | locus YHR030C, strain SLT2, stronger effect = lower value 0.954 | locus YHR079C, strain IRE1, stronger effect = lower value 0.96 | locus YHR142W, strain chs7, stronger effect = lower value 0.978 | locus YJL092W, strain hpr5, stronger effect = lower value 0.995 | locus YJL095W, strain BCK1 (second series), stronger effect = lower value 0.981 | locus YJL095W, strain BCK1, stronger effect = lower value 1.05 | locus YJL115W, strain asf1, stronger effect = lower value 0.978 | locus YJL129C, strain trk1, stronger effect = lower value 0.989 | locus YJL154C, strain vps35, stronger effect = lower value 0.972 | locus YJL164C, strain tpk1, stronger effect = lower value 1 | locus YJL166W, strain qcr8, stronger effect = lower value 0.987 | locus YJL187C, strain SWE1, stronger effect = lower value 0.993 | locus YJR066W, strain TOR1, stronger effect = lower value 0.92 | locus YKL160W, strain elf1, stronger effect = lower value 0.996 | locus YKR026C, strain gcn3, stronger effect = lower value 0.992 | locus YKR091W, strain srl3, stronger effect = lower value 0.993 | locus YLL001W, strain dnm1, stronger effect = lower value 1 | locus YLL026W, stronger effect = lower value 1 | locus YLL041C, strain sdh2, stronger effect = lower value 0.98 | locus YLR027C, strain aat2, stronger effect = lower value 1.02 | locus YLR113W, strain HOG1, stronger effect = lower value 1.1 | locus YLR221C, strain rsa3, stronger effect = lower value 1 | locus YLR258W, strain gsy2, stronger effect = lower value 0.979 | locus YLR262C, strain YPT6 (second series), stronger effect = lower value 0.998 | locus YLR320W, strain mms22, stronger effect = lower value 0.996 | locus YLR342W, strain FKS1, stronger effect = lower value 1 | locus YLR357W, strain rsc2, stronger effect = lower value 0.967 | locus YLR370C, strain arc18, stronger effect = lower value 0.986 | locus YLR384C, strain iki3, stronger effect = lower value 1 | locus YML120C, strain ndi1, stronger effect = lower value 0.98 | locus YMR058W, strain fet3, stronger effect = lower value 0.994 | locus YMR125W, strain sto1, stronger effect = lower value 0.984 | locus YMR129W, stronger effect = lower value 0.995 | locus YMR205C, strain PFK2, stronger effect = lower value 0.976 | locus YMR231W, strain pep5, stronger effect = lower value 0.991 | locus YNL071W, strain lat1, stronger effect = lower value 0.972 | locus YNL183C, strain NPR1, stronger effect = lower value 0.985 | locus YNL209W, strain ssb2, stronger effect = lower value 0.987 | locus YNL248C, strain rpa49, stronger effect = lower value 0.981 | locus YNL322C, strain KRE1 (second series), stronger effect = lower value 0.989 | locus YNR049C, strain mso1, stronger effect = lower value 0.994 | locus YOR001W, strain rrp6, stronger effect = lower value 0.972 | locus YOR070C, strain gyp1, stronger effect = lower value 1 | locus YOR080W, strain dia2, stronger effect = lower value 0.987 | locus YOR083W, strain WHI5, stronger effect = lower value 1 | locus YOR106W, strain vam3, stronger effect = lower value 0.99 | locus YOR231W, strain MKK1, stronger effect = lower value 0.95 | locus YOR265W, strain rbl2, stronger effect = lower value 0.993 | locus YOR270C, strain vph1, stronger effect = lower value 0.793 | locus YOR290C, strain snf2, stronger effect = lower value 1.01 | locus YPL051W, strain arl3, stronger effect = lower value 1.01 | locus YPL078C, strain atp4, stronger effect = lower value 0.975 | locus YPL106C, strain sse1, stronger effect = lower value 0.975 | locus YPL240C, strain hsp82, stronger effect = lower value 0.989 | locus YPL256C, strain CLN2, stronger effect = lower value 0.974
